Reference: PubChem BioAssay (EPA / NIEHS)
Activity calls are given as the source filed them. How the source made its calls: active means hit-call score of the fitted dose curve at least 0.9, where 1 is the maximum; inactive means score below 0.9.

What was measured:
[1] = ATG_GLI_CIS: Attagene CIS-FACTORIAL HepG2 Assay for human Zinc Finger Protein GLI1 (AID 2282945); conditions: HepG2, Attagene cis-factorial reporter mRNA, GLI element; actives raise or lower the signal
Summary of the method: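 Bidirectional curve fits relative to DMSO, using reporter mRNA levels from RT-PCR plus capillary electrophoresis. Cells were HepG2 transiently carrying cis-regulated reporter constructs, harvested 24 h after dosing.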

[2] = ATG_GRE_CIS: Attagene CIS-FACTORIAL HepG2 Assay for human Glucocorticoid Response Elements (GRE) (AID 2282947); conditions: HepG2 GRE cis-reporter, Attagene multiplex mRNA; actives raise or lower the signal
Summary of the method: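 Transient MRTU transfection of human HepG2 liver cells; cis-regulated reporters report endogenous factors. 24 h dosing → RNA isolation → RT-PCR → 6-FAM primer extension → HpaI cut → CE fragment analysis. Bidirectional fit, DMSO negative control.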

[3] = ATG_ISRE_CIS: Attagene CIS-FACTORIAL HepG2 Assay for human Interferon Regulatory Factor 1 (IRF1) binding to an Interferon-Stimulated Response Element (ISRE) (AID 2282948); conditions: HepG2 ISRE cis-reporter (Attagene), mRNA transcription readout; actives raise or lower the signal
Summary of the method: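 Transfected HepG2 (multiple reporter transcription units, cis elements) dosed 24 h. RNA → oligo(dT) RT → PCR → 6-FAM primer extension → HpaI → CE. DMSO = negative control/baseline.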

[4] = ATG_M_32_CIS: Attagene CIS-FACTORIAL HepG2 Assay for M32 Transcription Factor (Internal Marker) (AID 2282949); conditions: HepG2 Attagene cis-factorial M32 reporter, mRNA; actives raise or lower the signal;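 further: background control marker of the multiplexed CIS panel rather than a real target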
Summary of the method: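 HepG2 cells transiently transfected with multiplexed cis-regulated reporter units, dosed 24 h. Reporter mRNA quantified by RT-PCR, 6-FAM labelling, HpaI digestion and capillary electrophoresis; bidirectional fit vs DMSO.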

[5] = ATG_M_06_CIS: Attagene CIS-FACTORIAL HepG2 Assay for M06 Transcription Factor (Internal Marker) (AID 2282950); conditions: HepG2 Attagene CIS-FACTORIAL M06 internal marker reporter; actives raise or lower the signal
Summary of the method: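 HepG2 cells transiently transfected with cis-regulated multiple reporter transcription units were exposed to chemical for 24 h; reporter mRNA was quantified by RT-PCR, 6-FAM primer labelling, HpaI digestion and capillary electrophoresis, fitted bidirectionally against DMSO.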

[6] = biological target: Hepatocyte nuclear factor 6 (Homo sapiens) (UniProt Q9UBC0); assay: ATG_HNF6_CIS: Attagene CIS-FACTORIAL HepG2 Assay for human Hepatocyte Nuclear Factor 6 (HNF6) (AID 2282952); conditions: HepG2 Attagene cis-factorial HNF6 reporter transcription; actives raise or lower the signal
Summary of the method: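 Transiently transfected HepG2 cells expressing cis-regulated reporter transcription units were exposed to chemical for 24 h in a 24-well format. Reporter transcript abundance was determined by fluorescence capillary electrophoresis.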

[7] = biological target: Heat shock factor protein 1 (Homo sapiens) (UniProt Q00613); assay: ATG_HSE_CIS: Attagene CIS-FACTORIAL HepG2 Assay for human Heat Shock Transcription Factor 1 (HSE) (AID 2282953); conditions: HepG2 HSE cis-reporter, Attagene RNA transcription; actives raise or lower the signal
Summary of the method: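 HepG2 cells transiently transfected with multiple reporter transcription units under cis-regulatory promoter control, measuring endogenous transcription factor activity. After 24 h chemical exposure, reporter mRNA quantified by RT-PCR, fluorescent labelling, HpaI digestion and capillary electrophoresis; bidirectional fit versus DMSO.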

[8] = ATG_MRE_CIS: Attagene CIS-FACTORIAL HepG2 Assay for human Metal Responsive Element (MRE) (AID 2282954); conditions: HepG2 MRE cis-reporter transcription, Attagene multiplex; actives raise or lower the signal
Summary of the method: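 Transient MRTU transfection of HepG2 (FuGene 6); 24 h dosing; total RNA → oligo(dT) RT, PCR, 6-FAM primer extension, HpaI cut, CE. Bidirectional fit vs DMSO.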

[9] = ATG_PBREM_CIS: Attagene CIS-FACTORIAL HepG2 Assay for human Phenobarbital-responsive Enhancer Module (PBREM) (AID 2282955); conditions: HepG2 PBREM cis-reporter, Attagene multiplexed transcription; actives raise or lower the signal
Summary of the method: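 After a 24 h incubation with test chemical, transfected HepG2 cells yield total RNA; reporter-specific RT-PCR products are fluorescently labelled, HpaI-digested and resolved by capillary electrophoresis against ROX size standards.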

[10] = biological target: Paired box protein Pax-6 (Homo sapiens) (UniProt P26367); assay: ATG_Pax6_CIS: Attagene CIS-FACTORIAL HepG2 Assay for human Paired Box 6 (PAX6) (AID 2282956); conditions: HepG2 CIS-FACTORIAL PAX6 reporter transcription, RNA readout; actives raise or lower the signal
Summary of the method: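 Transient MRTU transfection of HepG2 → compound exposure 24 h → TriZol RNA, oligo(dT) RT → PCR, 6-FAM primer extension, HpaI cut → capillary electrophoresis; activity fitted both directions against DMSO.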

[11] = ATG_PXRE_CIS: Attagene CIS-FACTORIAL HepG2 Assay for human Pregnane X Receptor Element (PXRE) (AID 2282957); conditions: HepG2 Attagene CIS-FACTORIAL PXRE reporter, mRNA; actives raise or lower the signal
Summary of the method: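 Cis-element reporter mRNA in human hepatoma HepG2 cells is measured 24 h post-dosing by RT-PCR, primer-extension labeling and capillary electrophoresis; gain or loss of signal is fitted relative to DMSO.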

[12] = ATG_PPRE_CIS: Attagene CIS-FACTORIAL HepG2 Assay for human Peroxisome Proliferator-activated Response Element (PPRE) (AID 2282958); conditions: HepG2 PPRE cis-element reporter, Attagene transcription factor profiling; actives raise or lower the signal
Summary of the method: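 Multiplexed reporter transcription units under cis-regulatory promoters were transfected into HepG2 cells to capture endogenous factor activity. A 24 h incubation preceded RNA isolation and fluorescent RT-PCR fragment analysis.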

[13] = ATG_RORE_CIS: Attagene CIS-FACTORIAL HepG2 Assay for human RAR-related Orphan Receptor Element (RORE) (AID 2282959); conditions: HepG2 Attagene cis-factorial RORE reporter, mRNA; actives raise or lower the signal
Summary of the method: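 Fluorescence intensity of reporter-specific cDNA fragments, separated by capillary electrophoresis, gives the signal. Source: HepG2 liver cells transiently transfected with cis-element reporters and exposed 24 h; DMSO-normalized bidirectional fit.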

[14] = ATG_Sox_CIS: Attagene CIS-FACTORIAL HepG2 Assay for human SRY-box transcription factor (SOX) (AID 2282960); conditions: HepG2 Attagene cis-factorial SOX reporter, mRNA; actives raise or lower the signal
Summary of the method: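 After 24 h of chemical treatment, transfected HepG2 reporter cells are lysed for total RNA. Transcript levels come from RT-PCR with labelled primer extension and capillary electrophoresis, analysed bidirectionally versus DMSO.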

[15] = biological target: Transcription factor Sp1 (Homo sapiens) (UniProt P08047); assay: ATG_Sp1_CIS: Attagene CIS-FACTORIAL HepG2 Assay for human Specificity Protein 1 (Sp1) (AID 2282961); conditions: HepG2 Sp1 cis-reporter transcription, actives raise or lower the signal
Summary of the method: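 Sp1-driven reporter mRNA, read as capillary electrophoresis fluorescence after RT-PCR, in transiently transfected HepG2 cells dosed for 24 h; signal change in either direction relative to DMSO.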

[16] = ATG_SREBP_CIS: Attagene CIS-FACTORIAL HepG2 Assay for human Sterol Regulatory Element Binding (SREBP) (AID 2282962); conditions: HepG2 Attagene cis-factorial SREBP reporter, mRNA; actives raise or lower the signal
Summary of the method: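 Transfected HepG2 (cis-regulated reporter library, endogenous TFs) → compound 24 h → total RNA → oligo(dT) RT → reporter-specific PCR → FAM primer extension, HpaI cut → CE fluorescence. Fit bidirectional vs DMSO.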

[17] = biological target: Signal transducer and activator of transcription 3 (Homo sapiens) (UniProt P40763); assay: ATG_STAT3_CIS: Attagene CIS-FACTORIAL HepG2 Assay for human Signal Transducer and Activator of Transcription 3 (STAT3) (AID 2282963); conditions: HepG2, Attagene cis-factorial STAT3 reporter transcription; actives raise or lower the signal
Summary of the method: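 Endogenous STAT3-responsive cis-element activity was read in transiently transfected HepG2 cells after 24 h treatment. Reporter transcripts were quantified via RT-PCR and capillary electrophoresis, with DMSO as negative control and bidirectional curve fitting.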

[18] = ATG_TA_CIS: Attagene CIS-FACTORIAL HepG2 Assay for human TA Basal Promoter (AID 2282964); conditions: HepG2 Attagene CIS-factorial TA basal promoter reporter; actives raise or lower the signal
Summary of the method: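 HepG2 cells transiently transfected with multiplexed cis-promoter reporter units, dosed 24 h. Reporter mRNA measured by RT-PCR, 6-FAM labelling, HpaI digestion and capillary electrophoresis; bidirectional fit versus DMSO baseline, serving as background control.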

[19] = biological target: Hypoxia-inducible factor 1-alpha (Homo sapiens) (UniProt Q16665); assay: ATG_HIF1a_CIS: Attagene CIS-FACTORIAL HepG2 Assay for human Hypoxia Inducible Factor 1 (HIF1A) (AID 2282951); conditions: HepG2 Attagene cis-factorial HIF1a reporter transcription; actives raise or lower the signal
Summary of the method: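 In this multiplexed cell assay, HepG2 cells bearing transfected cis reporters are dosed for 24 h and reporter mRNA is read by RT-PCR plus capillary electrophoresis; signal increases and decreases are both scored against DMSO.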

[20] = biological target: Bile acid receptor (Homo sapiens) (UniProt Q96RI1); assay: ATG_IR1_CIS: Attagene CIS-FACTORIAL HepG2 Assay for human Nuclear Receptor Subfamily 1 Group H Member 4 (NR1H4), IR1 submotif (AID 2282946); conditions: IR1 reporter transcription, actives raise or lower the signal
Summary of the method: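 Cells (human HepG2) carry transiently transfected cis-promoter reporter transcription units. Compounds are incubated 24 h, total RNA is reverse-transcribed and amplified, and labelled fragments are resolved by capillary electrophoresis. Curves use DMSO as baseline.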

Measured: AC50

Sequence of Paired box protein Pax-6 (Homo sapiens) (P26367 whole entry, looked up): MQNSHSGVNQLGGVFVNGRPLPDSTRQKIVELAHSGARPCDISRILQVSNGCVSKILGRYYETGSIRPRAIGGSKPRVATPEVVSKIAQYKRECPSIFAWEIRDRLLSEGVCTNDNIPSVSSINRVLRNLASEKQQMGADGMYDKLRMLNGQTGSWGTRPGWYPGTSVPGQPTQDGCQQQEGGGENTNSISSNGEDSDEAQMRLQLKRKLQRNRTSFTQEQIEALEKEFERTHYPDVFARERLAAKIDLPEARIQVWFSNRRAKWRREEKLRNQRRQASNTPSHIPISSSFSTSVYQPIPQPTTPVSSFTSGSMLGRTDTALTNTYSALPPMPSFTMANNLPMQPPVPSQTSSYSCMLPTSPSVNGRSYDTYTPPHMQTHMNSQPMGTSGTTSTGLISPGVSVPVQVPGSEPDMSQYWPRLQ
Sequence of Heat shock factor protein 1 (Homo sapiens) (Q00613 whole entry, looked up): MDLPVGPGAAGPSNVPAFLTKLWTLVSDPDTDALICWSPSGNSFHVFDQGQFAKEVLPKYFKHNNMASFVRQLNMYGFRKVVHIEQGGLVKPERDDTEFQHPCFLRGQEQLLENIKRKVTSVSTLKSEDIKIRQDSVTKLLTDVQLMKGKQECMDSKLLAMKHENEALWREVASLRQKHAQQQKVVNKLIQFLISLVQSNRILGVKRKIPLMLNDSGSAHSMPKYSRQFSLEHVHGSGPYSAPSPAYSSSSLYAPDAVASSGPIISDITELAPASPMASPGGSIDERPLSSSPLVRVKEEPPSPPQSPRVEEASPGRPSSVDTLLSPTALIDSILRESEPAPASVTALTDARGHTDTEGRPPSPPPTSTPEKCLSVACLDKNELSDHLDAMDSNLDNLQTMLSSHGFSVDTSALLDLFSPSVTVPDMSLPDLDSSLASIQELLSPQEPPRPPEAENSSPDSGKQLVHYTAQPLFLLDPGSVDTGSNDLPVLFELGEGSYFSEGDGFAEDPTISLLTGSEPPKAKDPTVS
Sequence of Signal transducer and activator of transcription 3 (Homo sapiens) (P40763 whole entry, looked up): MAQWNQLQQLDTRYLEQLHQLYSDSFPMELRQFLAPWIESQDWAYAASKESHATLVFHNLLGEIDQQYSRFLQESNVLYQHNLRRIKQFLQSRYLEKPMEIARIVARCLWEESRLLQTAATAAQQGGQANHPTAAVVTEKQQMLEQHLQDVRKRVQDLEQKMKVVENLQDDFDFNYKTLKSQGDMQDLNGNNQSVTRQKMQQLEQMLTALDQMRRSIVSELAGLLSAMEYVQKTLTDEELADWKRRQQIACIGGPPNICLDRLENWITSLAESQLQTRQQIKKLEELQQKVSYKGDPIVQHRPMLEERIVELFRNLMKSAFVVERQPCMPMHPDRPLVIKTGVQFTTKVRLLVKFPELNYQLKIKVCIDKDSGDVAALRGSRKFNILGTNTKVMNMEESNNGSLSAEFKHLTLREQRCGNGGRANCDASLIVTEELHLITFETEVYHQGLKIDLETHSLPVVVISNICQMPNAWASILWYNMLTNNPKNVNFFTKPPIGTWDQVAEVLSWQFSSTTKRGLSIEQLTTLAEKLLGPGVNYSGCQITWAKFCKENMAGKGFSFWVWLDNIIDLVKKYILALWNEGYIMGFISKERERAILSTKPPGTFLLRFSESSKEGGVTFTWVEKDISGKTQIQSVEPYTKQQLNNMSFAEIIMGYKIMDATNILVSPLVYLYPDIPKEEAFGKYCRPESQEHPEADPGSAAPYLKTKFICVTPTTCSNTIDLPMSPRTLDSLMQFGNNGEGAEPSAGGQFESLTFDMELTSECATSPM
Sequence of Hepatocyte nuclear factor 6 (Homo sapiens) (Q9UBC0 whole entry, looked up): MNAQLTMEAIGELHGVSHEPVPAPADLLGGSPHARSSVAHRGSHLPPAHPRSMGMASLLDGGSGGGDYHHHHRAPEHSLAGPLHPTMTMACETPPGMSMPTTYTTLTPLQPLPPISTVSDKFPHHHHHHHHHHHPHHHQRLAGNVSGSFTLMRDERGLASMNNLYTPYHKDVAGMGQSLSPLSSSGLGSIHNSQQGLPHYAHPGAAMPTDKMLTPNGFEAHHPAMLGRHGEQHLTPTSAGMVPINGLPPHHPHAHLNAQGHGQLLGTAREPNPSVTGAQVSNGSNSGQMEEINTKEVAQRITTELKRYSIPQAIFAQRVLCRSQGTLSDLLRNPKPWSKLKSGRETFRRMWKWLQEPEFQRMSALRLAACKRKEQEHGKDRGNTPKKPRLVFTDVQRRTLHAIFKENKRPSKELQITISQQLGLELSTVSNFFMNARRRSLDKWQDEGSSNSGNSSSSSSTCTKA
Sequence of Hypoxia-inducible factor 1-alpha (Homo sapiens) (Q16665 whole entry, looked up): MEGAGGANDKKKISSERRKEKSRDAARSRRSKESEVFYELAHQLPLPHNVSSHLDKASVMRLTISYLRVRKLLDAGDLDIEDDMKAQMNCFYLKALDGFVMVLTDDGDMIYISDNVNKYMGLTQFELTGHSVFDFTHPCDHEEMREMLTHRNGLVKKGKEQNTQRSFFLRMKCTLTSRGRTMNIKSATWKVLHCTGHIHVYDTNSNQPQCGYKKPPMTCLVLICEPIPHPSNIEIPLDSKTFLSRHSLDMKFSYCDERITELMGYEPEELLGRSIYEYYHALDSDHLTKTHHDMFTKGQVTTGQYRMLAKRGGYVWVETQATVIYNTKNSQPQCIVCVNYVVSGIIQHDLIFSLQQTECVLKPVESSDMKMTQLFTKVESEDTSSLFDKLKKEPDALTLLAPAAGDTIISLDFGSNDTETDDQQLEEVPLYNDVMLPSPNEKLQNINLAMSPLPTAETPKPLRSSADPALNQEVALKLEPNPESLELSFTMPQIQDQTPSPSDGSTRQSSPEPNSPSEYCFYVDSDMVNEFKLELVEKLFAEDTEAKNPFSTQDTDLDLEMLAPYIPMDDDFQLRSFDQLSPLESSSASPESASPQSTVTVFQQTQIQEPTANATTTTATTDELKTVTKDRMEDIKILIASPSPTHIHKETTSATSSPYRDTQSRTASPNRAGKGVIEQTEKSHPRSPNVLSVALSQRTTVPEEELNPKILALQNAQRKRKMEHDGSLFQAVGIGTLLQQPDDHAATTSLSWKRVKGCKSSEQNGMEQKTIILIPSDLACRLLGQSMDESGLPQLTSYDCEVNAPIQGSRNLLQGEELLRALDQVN
Sequence of Transcription factor Sp1 (Homo sapiens) (P08047 whole entry, looked up): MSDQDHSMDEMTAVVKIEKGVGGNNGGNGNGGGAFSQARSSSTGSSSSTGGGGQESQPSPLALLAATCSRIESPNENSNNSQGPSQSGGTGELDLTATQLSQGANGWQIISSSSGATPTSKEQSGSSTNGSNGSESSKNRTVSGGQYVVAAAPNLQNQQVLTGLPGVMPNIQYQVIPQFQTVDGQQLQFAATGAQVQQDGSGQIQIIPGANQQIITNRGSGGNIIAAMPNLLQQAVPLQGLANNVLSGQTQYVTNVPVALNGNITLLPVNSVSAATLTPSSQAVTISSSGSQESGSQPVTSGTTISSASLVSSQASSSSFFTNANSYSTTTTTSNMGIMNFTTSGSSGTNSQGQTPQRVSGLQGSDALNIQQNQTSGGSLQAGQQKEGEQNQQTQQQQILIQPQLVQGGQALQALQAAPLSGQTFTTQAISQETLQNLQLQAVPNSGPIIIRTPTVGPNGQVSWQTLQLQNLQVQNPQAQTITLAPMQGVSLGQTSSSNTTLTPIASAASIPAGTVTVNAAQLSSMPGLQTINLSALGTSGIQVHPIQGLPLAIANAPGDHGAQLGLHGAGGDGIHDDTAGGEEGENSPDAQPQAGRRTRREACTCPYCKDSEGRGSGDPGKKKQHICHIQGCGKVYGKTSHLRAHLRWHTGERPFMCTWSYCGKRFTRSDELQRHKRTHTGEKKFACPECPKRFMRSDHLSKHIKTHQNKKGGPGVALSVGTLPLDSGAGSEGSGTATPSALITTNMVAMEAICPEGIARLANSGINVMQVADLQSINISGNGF
Sequence of Bile acid receptor (Homo sapiens) (Q96RI1 whole entry, looked up, the tested form may be a part): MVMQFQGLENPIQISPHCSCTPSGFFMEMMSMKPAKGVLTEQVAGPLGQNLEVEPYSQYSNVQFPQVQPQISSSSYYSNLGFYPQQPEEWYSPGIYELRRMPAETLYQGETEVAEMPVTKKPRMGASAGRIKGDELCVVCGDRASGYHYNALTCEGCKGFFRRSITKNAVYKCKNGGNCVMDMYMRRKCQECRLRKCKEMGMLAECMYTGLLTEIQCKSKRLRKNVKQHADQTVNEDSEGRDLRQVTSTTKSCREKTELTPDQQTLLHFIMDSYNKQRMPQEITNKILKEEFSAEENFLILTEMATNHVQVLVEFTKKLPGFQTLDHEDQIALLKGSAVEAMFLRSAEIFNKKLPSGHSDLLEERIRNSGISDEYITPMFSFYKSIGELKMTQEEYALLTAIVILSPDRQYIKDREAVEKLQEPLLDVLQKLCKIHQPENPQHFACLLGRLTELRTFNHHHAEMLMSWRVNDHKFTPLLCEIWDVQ

COc1ccc(S(=O)(=O)N2C(=O)[C@@](c3ccccc3OC)(N3C[C@H](O)C[C@H]3C(=O)N(C)C)c3cc(Cl)ccc32)c(OC)c1
active: [1] 125 µM | [2] 147 µM | [3] 49.9 µM | [4] 133 µM | [7] 149 µM | [8] 45.5 µM | [9] 17.1 µM | [10] 64.1 µM | [11] 0.0584 µM | [12] 76.8 µM | [13] 28.5 µM | [14] 122 µM | [18] 46.6 µM
inactive: [5] | [6] | [15] | [16] | [17]

COc1ccc(C)cc1N
not listed: [20]
inactive: all other assays above

COC(=O)c1ccc(O)cc1
not listed: [9] | [13] | [20]
inactive: all other assays above

C[Si]1(C)O[Si](C)(C)O[Si](C)(C)O[Si](C)(C)O1
active: [11] 26.6 µM
not listed: [2] | [15] | [19]
inactive: all other assays above

CC1(C)NC(=O)NC1=O
active: [19] 12 µM | [11] 25.7 µM
not listed: [15] | [20]
inactive: all other assays above

Oc1ccc2ccccc2c1N=Nc1ccccc1
active: [8] 2.47 µM | [9] 5.39 µM | [11] 7.05 µM | [13] 2 µM
not listed: [2] | [12] | [19]
inactive: all other assays above

COc1cccc2c1C(=O)c1c(O)c3c(c(O)c1C2=O)C[C@@](O)(C(=O)CO)C[C@@H]3O[C@H]1C[C@H](N)[C@H](O)[C@H](C)O1
active: [1] 1.25 µM | [2] 0.942 µM | [3] 1.63 µM | [19] 1.23 µM | [8] 1.66 µM | [16] 0.909 µM
not listed: [15] | [20]
inactive: all other assays above
